Assay results published in PubChem BioAssay (NCATS).
Several values for one entry are separate records, joined by “and”; a condition that tells them apart may be missing. Equal entries are not always repeated. Records with an inconclusive call do not appear. Activity calls are given as the source filed them. Unless noted, the call rests on the fitted dose curve; in most records, active means well fitted curve in the direction sought with a large enough effect; inconclusive means small, poorly fitted or top-dose-only effect, or another doubt; inactive means no such curve, though single readings can be large; an effect the other way counts as inactive or inconclusive.

Columns and labels:
[1] = Cell Viability - Jurkat (AID 426;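 active means dose-dependent loss of cell ATP signal giving a full or clear fitted curve, ranked by lower potency value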;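 further: potency means the concentration at half of the fitted maximal effect; cells exposed to compound for 40 hours at 37 °C before ATP read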); conditions: qHTS
Summary of the method: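 qHTS, 1536-well; Jurkat E6-1, 5000 cells/well, complete medium; cpd 40 hr, 37 °C; CellTiter-Glo 20 min RT; luminescence. AC50 by Hill fit.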

[2] = Cell Viability - Hek293 (AID 427;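 active means compounds whose dose-response curve shows a full or clear partial loss of cell viability, called from curve shape rather than a numeric limit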;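 further: potency means the concentration at half of the fitted maximal effect; cells exposed to compound for 40 hours at 37 °C before reading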); conditions: qHTS
Summary of the method: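 qHTS, human embryonic kidney (adenovirus-transformed) cells; 40 hr cpd, 37 °C; CellTiter-Glo ATP luminescence. Norm: DMSO = 0, 100 uM tamoxifen = 100% inhibition. Hill-fit AC50.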

[3] = Cell Viability - H-4-II-E (AID 543); conditions: H-4-II-E rat hepatoma viability; series mostly up to 92.2 µM; further: on the % scale 0 is the no-effect control and ±100 the full control effect; nearly all actives have a fitted effect of over 35% in size
Summary of the method: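 Luminescent ATP signal (CellTiter-Glo) served as the viability read-out, with cytotoxicity seen as a concentration-dependent ATP drop. Cells were treated for 40 hours in complete medium. AC50 values derive from Hill-equation modelling.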

[4] = Cellular Toxicity (caspase-3) NIH 3T3 (AID 666); conditions: NIH 3T3 caspase-3 activation, apoptosis/toxicity, 0% DMSO, 100% is 100 µM tamoxifen; series mostly up to 92.2 µM;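 further: caspase signal read after 16 h compound exposure; 0% = DMSO basal and 100% = 100 µM tamoxifen stimulation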
Summary of the method: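 Luminescence from aminoluciferin released by caspase-3/7 cleavage of a peptide substrate served as read-out. Mouse fibroblast NIH 3T3 cells were exposed to compounds over a concentration range for 16 hours, and AC50 values came from standard Hill modelling.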

[5] = Cell Viability - LYMP2-001 (AID 921); conditions: LYMP2-001 lymphoblastoid cell viability; series mostly up to 92.2 µM;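 further: 0% = DMSO only and full inhibition = tetraoctylammonium bromide control wells; nearly all actives have a fitted effect of over 70% in size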
Summary of the method: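 Human lymphoblastoid LYMP2-001 cells, 2500 per well, in complete medium, treated 24 h at 37 C. Viability from cellular ATP by CellTiter-Glo luminescence; AC50 from Hill-equation fits of qHTS concentration-response.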

[6] = MultiTox-Fluor Cytotoxicity Assay - LYMP1-002 - Dead Cells (AID 960); conditions: LYMP1-002 lymphoblastoid cells, dead-cell protease fluorescence; series mostly up to 46.1 µM; further: nearly all actives have a fitted effect of over 60% in size
Summary of the method: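 LYMP1-002 cells 2500/well; 5 hr 37 C pre-incubation; compound 16 hr 37 C; MultiTox-Fluor reagent 60 min RT; dead-cell fluor Ex/Em 485/520. Norm. to DMSO (0%) vs 15 uM tetraoctylammonium bromide (100%); Hill AC50.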

[7] = Cell Viability - LYMP2-009 (AID 968); conditions: LYMP2-009 lymphoblastoid cell viability; series mostly up to 92.2 µM;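 further: 0% = DMSO alone and the full-kill end = tetraoctylammonium bromide at 92 µM; nearly all actives have a fitted effect of over 55% in size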
[8] = Cell Viability - LYMP2-017 (AID 972); conditions: LYMP2-017 lymphoblastoid cell viability; series mostly up to 92.2 µM;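 further: cells exposed to compound for 24 hours at 37 °C; on the % scale 0 is the no-effect control and ±100 the full control effect; nearly all actives have a fitted effect of over 55% in size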
Summary of the method: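 2500 cells/well, 5 h 37 C; cpd 24 h 37 C in complete medium; CellTiter-Glo, 30 min RT; luminescence (ATP). AC50 via Hill fit, qHTS.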

[9] = Cell Viability - LYMP2-016 (AID 984); conditions: LYMP2-016 lymphoblastoid cell viability, qHTS; series mostly up to 92.2 µM;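 further: cells exposed to compound for 24 hours at 37 °C; on the % scale 0 is the no-effect control and ±100 the full control effect; nearly all actives have a fitted effect of over 55% in size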
Summary of the method: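 Human lymphoblastoid LYMP2-016 cells, 2500 per well, treated with compounds for 24 h at 37 C. Viability read as intracellular ATP by CellTiter-Glo luminescence after 30 min at room temperature; AC50 from Hill fits of concentration-response.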

[10] = Cell Viability - LYMP1-002 - Assay at 40 hr (AID 994); conditions: LYMP1-002 lymphoblastoid cell viability; series mostly up to 92.2 µM;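 further: 0% = DMSO only and full inhibition = 92 µM tetraoctylammonium bromide; nearly all actives have a fitted effect of over 60% in size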
Summary of the method: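 Luminescent ATP signal served as the viability readout, with decreases taken as toxicity. Cells were treated with compounds across a concentration range for 40 hours at 37 C, and AC50 values came from standard Hill modeling.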

[11] = target: Peroxisome proliferator-activated receptor gamma (Homo sapiens) (UniProt P37231); experiment: qHTS assay for small molecule agonists of peroxisome proliferator-activated receptor gamma signaling (AID 588536; active means well fitted curve in the direction sought with a large enough effect in the signal ratio, with a control signal flat, not every such curve was filed as active; the % refers to the signal ratio;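 further: 0% = DMSO basal wells and 100% = rosiglitazone at 2 µM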); conditions: HEK293 PPARg-UAS-bla, beta-lactamase ratio, 16 h, percent of rosiglitazone response, DMSO as zero; series mostly up to 76.7 µM
Summary of the method: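 Test agents, titrated, stimulated HEK293 UAS-bla cells overnight (16 h, 37 C). Substrate CCF4 was then added for two hours at room temperature before fluorescence reading.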

[12] = target: Vitamin D3 receptor (Homo sapiens) (UniProt P11473); experiment: qHTS assay for small molecule antagonists of vitamin D receptor signaling (AID 588541; calls by dose curve;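 further: receptor activated by calcitriol during compound treatment; on the % scale 0 is the no-effect control and ±100 the full control effect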); conditions: HEK293T VDR-UAS-bla, beta-lactamase ratio, antagonist mode; series mostly up to 76.7 µM
Summary of the method: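 Antagonist-mode beta-lactamase reporter assay: HEK293T VDR-UAS-bla cells were exposed to titrated compound alongside 1-alpha,25-dihydroxyvitamin D3 at 3 nM final for 16 h. Values were normalized to the 50 nM agonist control and DMSO basal, with IC50 and efficacy from Hill equation fits.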

[13] = target: Vitamin D3 receptor (Homo sapiens) (UniProt P11473); experiment: qHTS assay for small molecule agonists of vitamin D receptor signaling (AID 588543; calls by dose curve;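 further: 0% = DMSO basal and 100% = reference agonist control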); conditions: HEK293T VDR-UAS-bla, beta-lactamase ratio, 16 h; series mostly up to 76.8 µM
Summary of the method: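 VDR-UAS-bla HEK293T cells, 2000/well, 2% charcoal-stripped FBS; compound titration 16 h at 37 C; CCF4 beta-lactamase ratio read. Normalized to 50 nM 1-alpha,25-dihydroxyvitamin D3 (100%) and DMSO; Hill fit gives EC50, efficacy.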

[14] = qHTS assay for small molecule disruptors of the mitochondrial membrane potential - 1 hr assay (AID 651754; calls by dose curve; further: on the % scale 0 is the no-effect control and ±100 the full control effect; nearly all actives have a fitted effect of over 35% in size); conditions: series mostly up to 92.2 µM
Summary of the method: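 HepG2, 2,000 cells/well, overnight attachment; cpd or DMSO 1 hr, 37C/5% CO2; Mito-MPS dye 30 min, 37C; fluorescence monomer (490/535) and aggregate (540/590).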

[15] = qHTS assay for small molecule disruptors of the mitochondrial membrane potential - 5 hr assay (AID 651755; calls by dose curve; further: on the % scale 0 is the no-effect control and ±100 the full control effect; nearly all actives have a fitted effect of over 40% in size); conditions: JC-1-type ratio dye; series mostly up to 92.2 µM
Summary of the method: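 HepG2, 2,000 cells/well, overnight attach; cpd or DMSO 5 hr, 37C/5% CO2; Mito-MPS 30 min 37C; fluor 490/535 + 540/590 nm.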

[16] = qHTS assay for environmental chemicals that activate the Aryl hydrocarbon Receptor (AhR) signaling pathway (AID 651777); conditions: 1A2-DRE human hepatoma cells, luciferase, 24 h; activation: stronger effect = higher value; further: % of control where 0% means no effect; nearly all actives have a fitted effect of over 15% in size
Summary of the method: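 1A2-DRE human hepatoma reporter line; 1,200 cells/well; cmpd or DMSO 24 h, 37 C/5% CO2; One-Glo 30 min RT; luciferase lum.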

[17] = target: Nuclear receptor ROR-gamma (Homo sapiens) (UniProt P51449); experiment: qHTS assay for small molecule antagonists of the retinoid-related orphan receptor gamma (ROR-gamma) signaling pathway (AID 651802); conditions: ROR-gamma antagonist cell reporter assay; series mostly up to 92.2 µM;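 further: CHO cells with doxycycline-induced ROR-gamma expression; luciferase reporter luminescence driven by ROR response element; on the % scale 0 is the no-effect control and ±100 the full control effect; nearly all actives have a fitted effect of over 60% in size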
Summary of the method: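 CHO, TET-inducible ROR + RORE-LUC reporter, 1536-well qHTS. Compound pinned, doxycycline added, 16hr 37C/5% CO2. ONE-Glo, 30 min RT, luminescence; signal drop scored as antagonism.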

Peroxisome proliferator-activated receptor gamma (Homo sapiens), sequence (P37231 whole entry, looked up): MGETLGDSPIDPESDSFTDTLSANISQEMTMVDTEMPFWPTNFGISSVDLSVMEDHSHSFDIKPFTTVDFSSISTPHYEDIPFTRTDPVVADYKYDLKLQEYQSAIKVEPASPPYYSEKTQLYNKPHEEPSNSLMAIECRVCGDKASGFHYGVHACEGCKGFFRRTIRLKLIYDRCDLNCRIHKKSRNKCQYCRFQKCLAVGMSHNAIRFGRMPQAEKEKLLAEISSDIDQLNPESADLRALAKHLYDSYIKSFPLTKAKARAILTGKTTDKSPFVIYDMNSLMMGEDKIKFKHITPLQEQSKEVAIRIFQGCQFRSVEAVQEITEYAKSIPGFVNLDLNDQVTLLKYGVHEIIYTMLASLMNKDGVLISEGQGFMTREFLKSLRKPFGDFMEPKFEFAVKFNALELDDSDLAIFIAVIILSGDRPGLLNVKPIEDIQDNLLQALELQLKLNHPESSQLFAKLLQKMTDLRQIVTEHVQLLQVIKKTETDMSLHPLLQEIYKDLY
Nuclear receptor ROR-gamma (Homo sapiens), sequence (P51449 whole entry, looked up): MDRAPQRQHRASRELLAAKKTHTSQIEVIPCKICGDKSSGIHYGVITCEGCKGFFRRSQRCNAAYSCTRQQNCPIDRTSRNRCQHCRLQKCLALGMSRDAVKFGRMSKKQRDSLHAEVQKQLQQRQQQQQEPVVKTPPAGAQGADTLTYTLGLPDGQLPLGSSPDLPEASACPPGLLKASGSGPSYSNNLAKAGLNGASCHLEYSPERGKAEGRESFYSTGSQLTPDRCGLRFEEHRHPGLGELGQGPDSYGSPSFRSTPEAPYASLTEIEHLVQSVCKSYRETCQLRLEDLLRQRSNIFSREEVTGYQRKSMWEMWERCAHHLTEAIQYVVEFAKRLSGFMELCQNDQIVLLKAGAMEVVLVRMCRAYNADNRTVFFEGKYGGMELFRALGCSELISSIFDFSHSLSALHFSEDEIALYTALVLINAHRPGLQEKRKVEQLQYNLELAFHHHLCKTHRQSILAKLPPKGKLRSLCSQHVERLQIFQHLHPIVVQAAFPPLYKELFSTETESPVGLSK
Vitamin D3 receptor (Homo sapiens), sequence (P11473 whole entry, looked up): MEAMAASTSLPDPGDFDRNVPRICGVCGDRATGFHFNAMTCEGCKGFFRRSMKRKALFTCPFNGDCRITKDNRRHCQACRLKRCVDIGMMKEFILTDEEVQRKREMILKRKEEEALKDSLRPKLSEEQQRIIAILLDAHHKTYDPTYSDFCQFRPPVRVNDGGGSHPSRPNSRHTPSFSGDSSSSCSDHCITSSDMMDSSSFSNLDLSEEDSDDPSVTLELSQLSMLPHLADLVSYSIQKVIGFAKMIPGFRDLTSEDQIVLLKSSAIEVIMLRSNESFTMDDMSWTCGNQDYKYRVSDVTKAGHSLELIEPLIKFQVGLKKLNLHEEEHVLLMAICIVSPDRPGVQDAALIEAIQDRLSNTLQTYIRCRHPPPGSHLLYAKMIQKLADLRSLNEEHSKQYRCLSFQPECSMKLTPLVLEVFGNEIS

NC(=S)Nc1ccccc1
inactive: Potency [1] > 92 µM | Potency [2] > 92 µM | Potency [3] | outcome [4] | Potency [5] | Potency [6] | Potency [7] | Potency [8] | Potency [9] | Potency [10] | outcome [11] | outcome [12] | outcome [13] | Potency [14] | Potency [15] | activation [16] 0.646% and -0.436% and 0.133% | Potency [17]

c1ccc2c(c1)CCCC2
inactive: Potency [1] > 92 µM | Potency [2] > 92 µM | Potency [3] | outcome [4] | Potency [5] | Potency [6] | Potency [7] | Potency [8] | Potency [9] | Potency [10] | outcome [11] | outcome [12] | outcome [13] | Potency [14] | Potency [15] | activation [16] 2.13% | Potency [17]

O=NN(c1ccccc1)c1ccccc1
inactive: Potency [1] > 92 µM | Potency [2] > 92 µM | Potency [3] | outcome [4] | Potency [5] | Potency [6] | Potency [7] | Potency [8] | Potency [9] | Potency [10] | outcome [11] | Potency [14] | Potency [15] | activation [16] 0.195% and 0.974% | Potency [17]

CCCCOCCOP(=O)(OCCOCCCC)OCCOCCCC
inactive: Potency [1] > 92 µM | Potency [2] > 92 µM | Potency [3] | outcome [4] | Potency [5] | Potency [6] | Potency [7] | Potency [8] | Potency [9] | Potency [10] | outcome [11] | outcome [12] | outcome [13] | Potency [14] | Potency [15]

C=CC(=C)C
inactive: Potency [1] > 92 µM | Potency [2] > 92 µM | Potency [3] | outcome [4] | Potency [5] | Potency [7] | Potency [8] | Potency [9] | Potency [10] | outcome [11] | outcome [12] | outcome [13] | Potency [14] | Potency [15] | activation [16] -0.578% | Potency [17]

CCSC(=O)Cl
inactive: Potency [1] > 92 µM | Potency [2] > 92 µM | Potency [3] | outcome [4] | Potency [5] | Potency [6] | Potency [7] | Potency [8] | Potency [9] | Potency [10] | outcome [11] | outcome [12] | outcome [13] | Potency [14] | Potency [15] | activation [16] 0.624% | Potency [17]
